Reference: PubChem BioAssay AID1159580 (chemical genetic matrix, 2015)
Values joined by “and” are separate entries in the source; they are usually repeats but may differ in a detail not shown here. Equal values may be shown once. Among all 5,500 compounds or so, about 2,000 (36%) were called active. About 18% were inconclusive and are not listed. No stated cut-off is given here; in the data, active means normalized growth mostly below about 0.91 (no sharp cut-off); inconclusive means no clear call, values can overlap the other calls; inactive means mostly above about 0.92. The list shows a part of the results.

Test: chemical genetic growth profiling, strain panel (AID 1159580);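 further: tested at 20 µM; growth read once vehicle control cultures reached saturation at 30 °C; 1 = growth at the plate median or of vehicle wells; lower values mean less growth of the strain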
Details: S. cerevisiae deletion strains, growth OD

Measured: normalized growth

Cc1ccc(S(=O)(=O)NC(=O)NN2CC3CCCC3C2)cc1 (configuration not stated)
inactive: locus YAL013W, strain DEP1, active compounds read low 1.01 | locus YAL021C, strain ccr4, active compounds read low 0.996 | locus YAL026C, strain drs2, active compounds read low 0.979 | locus YAL030W, strain snc1, active compounds read low 0.982 | locus YBL061C, strain skt5, active compounds read low 0.981 | locus YBR009C, strain hhf1, active compounds read low 0.976 | locus YBR021W, strain FUR4, active compounds read low 1.01 | locus YBR023C, strain chs3, active compounds read low 0.973 | locus YBR171W, strain sec66, active compounds read low 0.995 | locus YBR229C, strain ROT2, active compounds read low 1.01 | locus YBR231C, strain swc5, active compounds read low 0.984 | locus YBR279W, strain paf1, active compounds read low 0.987 | locus YCL011C, strain gbp2, active compounds read low 0.961 | locus YCL016C, strain dcc1, active compounds read low 0.98 | locus YCL029C, strain bik1, active compounds read low 1.01 | locus YCL069W, strain vba3, active compounds read low 0.993 | locus YCR088W, strain abp1, active compounds read low 0.972 | locus YDL005C, strain med2, active compounds read low 0.98 | locus YDL035C, strain GPR1, active compounds read low 0.946 | locus YDL040C, strain nat1, active compounds read low 0.984 | locus YDL074C, strain BRE1, active compounds read low 1.01 | locus YDL101C, strain DUN1, active compounds read low 1.02 | locus YDL134C, strain PPH21, active compounds read low 0.962 | locus YDL185W, strain tfp1, active compounds read low 1.02 | locus YDL192W, strain arf1, active compounds read low 1.01 | locus YDR001C, strain nth1, active compounds read low 0.968 | locus YDR069C, strain doa4, active compounds read low 0.99 | locus YDR101C, strain arx1, active compounds read low 1 | locus YDR137W, strain rgp1, active compounds read low 0.89 | locus YDR159W, strain sac3, active compounds read low 0.991 | locus YDR162C, strain NBP2, active compounds read low 0.994 | locus YDR195W, strain ref2 0.975 | locus YDR297W, strain sur2, active compounds read low 0.975 | locus YDR318W, strain mcm21, active compounds read low 1.01 | locus YDR334W, strain swr1, active compounds read low 0.959 | locus YDR335W, strain msn5, active compounds read low 0.979 | locus YDR388W, active compounds read low 1.01 | locus YDR392W, strain spt3, active compounds read low 0.974 | locus YDR502C, strain sam2, active compounds read low 0.997 | locus YEL003W, strain gim4, active compounds read low 0.968 | locus YEL037C, strain rad23, active compounds read low 0.986 | locus YEL061C, strain CIN8 (second series), active compounds read low 0.955 | locus YEL061C, strain CIN8, active compounds read low 1 | locus YER015W, strain faa2, active compounds read low 0.975 | locus YER016W, strain bim1, active compounds read low 0.995 | locus YER110C, active compounds read low 1.02 | locus YER111C, strain swi4, active compounds read low 0.972 | locus YER155C, strain BEM2 (second series), active compounds read low 0.977 | locus YER155C, strain BEM2, active compounds read low 1 | locus YER167W, strain BCK2, active compounds read low 1 | locus YFR010W, strain ubp6, active compounds read low 0.986 | locus YGL078C, strain dbp3, active compounds read low 1.01 | locus YGL086W, strain mad1, active compounds read low 0.984 | locus YGL167C, strain pmr1, active compounds read low 0.982 | locus YGL173C, strain kem1, active compounds read low 1 | locus YGL227W, strain vid30, active compounds read low 0.969 | locus YGL240W, strain doc1, active compounds read low 0.969 | locus YGL248W, strain PDE1, active compounds read low 0.995 | locus YGL253W, strain hxk2, active compounds read low 0.987 | locus YGR135W, strain pre9, active compounds read low 1.03 | locus YGR229C, strain SMI1, active compounds read low 1.01 | locus YGR252W, strain gcn5, active compounds read low 1.05 | locus YHR013C, strain ard1, active compounds read low 0.967 | locus YHR027C, strain rpn1, active compounds read low 0.983 | locus YHR030C, strain SLT2, active compounds read low 1 and 0.961 | locus YHR079C, strain IRE1 (second series), active compounds read low 1.01 | locus YHR079C, strain IRE1, active compounds read low 0.966 | locus YHR094C, strain hxt1, active compounds read low 1.01 | locus YHR129C, strain ARP1, active compounds read low 0.992 | locus YHR142W, strain chs7, active compounds read low 0.98 | locus YHR200W, strain rpn10, active compounds read low 1.01 | locus YIL066C, strain RNR3, active compounds read low 1 | locus YIL073C, strain SPO22, active compounds read low 1.05 | locus YIL125W, strain kgd1, active compounds read low 1.01 | locus YIR030C, strain dcg1, active compounds read low 1.03 | locus YJL092W, strain hpr5, active compounds read low 0.954 | locus YJL095W, strain BCK1 (second series), active compounds read low 0.973 | locus YJL095W, strain BCK1, active compounds read low 1.02 and 0.973 | locus YJL115W, strain asf1, active compounds read low 0.945 | locus YJL129C, strain trk1, active compounds read low 0.954 | locus YJL134W, strain LCB3, active compounds read low 1 | locus YJL154C, strain vps35, active compounds read low 0.97 | locus YJL164C, strain tpk1, active compounds read low 0.97 | locus YJL166W, strain qcr8, active compounds read low 0.981 | locus YJL168C, strain set2, active compounds read low 1.01 | locus YJL187C, strain SWE1 (second series), active compounds read low 1 | locus YJL187C, strain SWE1, active compounds read low 0.989
